What all share (experiment): NCI-60 one-dose screen, 48 h (100 = growth as untreated, 0 = no growth, -100 = all killed)
Assay [1] has as its system NCI-H23 lung. To be noted: 10 µM unless noted.
Assay [2] has as its system NCI-H226 lung. As to conditions: 10 µM unless noted.
Assay [3] concerns NCI-H322M lung. To be noted: 10 µM unless noted.
The test system of assay [4] is HOP-62 NSCLC. To be noted: 10 µM unless noted.
In assay [5] the test system is NCI-H460 lung. As to conditions: 10 µM unless noted.
In assay [6] the test system is HOP-92 NSCLC. As to conditions: 10 µM unless noted.
Assay [7] relates to NCI-H522 lung. As to conditions: 10 µM unless noted.
In assay [8] the test system is A549/ATCC NSCLC. As to conditions: 10 µM unless noted.
The subject of assay [9] is 786-0 renal. As to conditions: 10 µM unless noted.
Assay [10] relates to COLO 205 colon. As to conditions: 10 µM unless noted.
In assay [11] the test system is DU-145 prostate. To be noted: 10 µM unless noted.
For assay [12], the system named is K-562 leukemia. To be noted: 10 µM unless noted.
Assay [13] concerns MALME-3M melanoma. As to conditions: 10 µM unless noted.
In assay [14] the test system is RXF 393 renal. To be noted: 10 µM unless noted.
Assay [15] deals with SF-268 CNS. To be noted: 10 µM unless noted.
The test system of assay [16] is SF-295 CNS. As to conditions: 10 µM unless noted.
Assay [17] has as its system SF-539 CNS. As to conditions: 10 µM unless noted.
The test system of assay [18] is UACC-257 melanoma. As to conditions: 10 µM.
In assay [19] the test system is M14 melanoma. As to conditions: 10 µM unless noted.
For assay [20], the system named is MDA-MB-231 breast. As to conditions: 10 µM unless noted.

About 83,000 compounds went through this panel and 20% of them were active in at least one assay; those are over-represented in the sample as a whole.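 Assay: single dose, 48 h. Readout: percent growth (0 = no net growth; negative = cell death). Active: <10.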 A number with no mark means an inactive call. The source made the active and inactive calls.

Take `NC(=S)NN=C1CCCCC1`: the growth in [1] was 89.5%; in assay [2] it was 87.5%; in assay [3], 99.3%; in assay [4] it was 91.9%; in [5] it was 97.8%; in [6], 92.1%. For the same compound, the growth in assay [7] is 70.3%; in assay [8], 84.7%; in [9], 106%; in [10], 93.2%; in assay [11], 95.1%; in [12] it was 40.1%. In addition, the growth in [13] was 91.6%; in assay [14], 109%; in assay [15], 93.5%; in assay [16] it was 92.8%; in [17], 99.7%; in assay [18], 73.3%. Moreover, the growth in assay [19] was 81.2%.
Consider `CCN(Cc1ccccc1)c1ccc(SC#N)cc1`, for which the growth in assay [1] is 80.6%; in assay [2], 112%; in assay [3], 91.6%; in [4], 118%; in assay [5], 90%; in [6], 53.4%. Also, the growth in [7] was -26.7% (active); in [8], 102%; in assay [9] it was 73.4%; in [10] it was 50.4%; in [11], 98.3%; in assay [12] it was 41%. For the same compound, the growth in [13] is 88%; in assay [14], 47.6%; in [15], 83.8%; in assay [16], 95.3%; in assay [17], 82.2%; in [18], 107%. Moreover, the growth in [19] is 89.2%.
`O=[N+]([O-])c1cc(S(=O)(=O)OCC2CO2)ccc1Cl` (configuration not stated): the growth was 96% in assay [1]; 110% in assay [2]; 82.2% in assay [3]; 111% in [4]; 109% in assay [5]; 125% in assay [6]. Besides, the growth is 85.9% in assay [7]; 101% in assay [8]; 106% in assay [9]; 117% in [10]; 101% in assay [11]; 98.1% in assay [13]. The growth was 132% in assay [20]; 103% in assay [14]; 94.3% in [15]; 101% in assay [16]; 106% in assay [17]; 100% in assay [18]. For the same compound, in assay [19], the growth was 95.1%.
Consider `Cc1ccc(C2=NN(c3ccc(S(N)(=O)=O)cc3)C(c3cn(-c4ccccc4)nc3-c3ccccc3)C2)cc1` (configuration not stated), for which the growth was 93.8% in assay [1]; 97.8% in assay [2]; 101% in [3]; 105% in [4]; 38.9% in assay [5]; 27.7% in assay [6]. For the same compound, the growth is 75.2% in [7]; 65% in [8]; 109% in [9]; 101% in assay [10]; 65.7% in assay [11]; 21.9% in assay [12]. Also, the growth in [20] was 82.7%; in assay [14], 95.8%; in assay [15], 42.7%; in [16] it was 104%; in [17], 112%; in assay [18], 98.8%. Besides, the growth in [19] is 96.1%.
With `COc1ccc(/C=C/C(=O)c2cccc(B(O)O)c2)cc1O`, the growth was 61.9% in [1]; 91.5% in assay [2]; 64% in assay [3]; 40.5% in assay [4]; 13.8% in assay [5]; 41.4% in [6]. The growth in assay [7] is 43.9%; in assay [8] it was 41.7%; in assay [9], 59.1%; in assay [10], 98.3%; in assay [11], -10% (active); in assay [12] it was 8.39% (active). Further, the growth in assay [20] was 48.2%; in assay [14], 41.5%; in assay [15], 47.8%; in assay [16] it was 87.4%; in [17], 0.0331% (active); in [18], 75%. In addition, in assay [19], the growth is 70.6%.
Regarding `CCN(CC)c1cc(/C=C/c2ccc(OC)c(OC)c2)nc2cc(F)c(F)cc12`, the growth in [1] is -2.87% (active); in assay [2], 24.6%; in assay [3], 90.9%; in [4] it was -78.8% (active); in [5] it was 84.9%; in assay [6] it was -53.2% (active). Further, the growth in assay [7] was 33.9%; in [8], 64.8%; in [9] it was -18.7% (active); in assay [10], 105%; in assay [11] it was 71.8%; in assay [13], 4.61% (active). Besides, the growth is 8.74% (active) in assay [20]; -58.7% (active) in assay [14]; 7.33% (active) in assay [15]; -66% (active) in assay [16]; 4.7% (active) in [17]; 87.7% in assay [18]. Moreover, the growth in assay [19] is 74.6%.
In the case of `Clc1nc2ccccc2nc1CI`, the growth in [1] is 86%; in assay [2], 68.2%; in assay [3] it was 89.9%; in assay [4], 105%; in assay [5] it was 108%; in assay [6], 90.9%. The growth is 3.79% (active) in assay [7]; 117% in assay [8]; 101% in [9]; 120% in assay [10]; 109% in [11]; 21.3% in assay [12]. The growth is 49.5% in [13]; 94.9% in assay [14]; 113% in assay [15]; 95.8% in [16]; 97.8% in assay [17]; 119% in assay [18]. Also, the growth in assay [19] is 55.3%.
Consider `O=C(Nc1ccccc1)OCC1OCOC(COC(=O)Nc2ccccc2)C1OC(=O)Nc1ccccc1` (configuration not stated), for which the growth in [1] is 67.1%; in assay [2], 84%; in assay [3] it was 49.4%; in [4], 64.8%; in assay [5] it was 6.23% (active); in assay [6], 94.9%. Moreover, the growth in [7] is 38.2%; in assay [8], 47.9%; in [9], 49.3%; in assay [10] it was 91.6%; in [11], 43.7%; in [12], 57.9%. Besides, the growth was 72.2% in assay [13]; 37% in [14]; 39.8% in assay [15]; 90.5% in [16]; 72.4% in assay [17]; 102% in assay [18]. Also, in assay [19], the growth is 16.2%.

Values taken from PubChem BioAssay (NCI).
